Screens (PubChem BioAssay)
In the library only some 4.5% were active in any assay of this set; here they are far more common.
ssDAF12 agonist = S. stercoralis DAF-12 activation, primary screen. HEK293 ssDAF-12/GRIP1 lit1-tk-luc reporter, luminescence; % of 3 µM dafachronic acid response. hit rate 1% among 370,000. activation, % at 6.8 µM;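 active means activation above the mean over all tested compounds plus 3 SD, cut at about 0.9% in these data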
DAX1 inh-1 = DAX1 (NR0B1) inhibition, primary screen | inhibition, % at 6.8 µM | AID 652010 | hit rate 1.1% among 370,000 | HEK293T StAR-luciferase reporter, SF-1/DAX-1 repression relief;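 active means inhibition above the mean over all tested compounds plus 3 SD, cut at about 3.6% in these data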;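 further: higher inhibition means more luminescence from relief of DAX-1 repression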
DAX1 inh-2 = inhibitors of human orphan nuclear receptor DAX1 (NR0B1). P51843. HEK293 Gal4-DAX1 luciferase reporter, luminescence. inhibition, % at 6.75 µM. hit rate 0.99% among 340,000;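 active means inhibition above the mean over all tested compounds plus 3 SD, cut at about 4.2% in these data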;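 further: inhibition shows as a rise in luminescence from relieved DAX1 repression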
Target sequence (P51843 207-470 limits assumed): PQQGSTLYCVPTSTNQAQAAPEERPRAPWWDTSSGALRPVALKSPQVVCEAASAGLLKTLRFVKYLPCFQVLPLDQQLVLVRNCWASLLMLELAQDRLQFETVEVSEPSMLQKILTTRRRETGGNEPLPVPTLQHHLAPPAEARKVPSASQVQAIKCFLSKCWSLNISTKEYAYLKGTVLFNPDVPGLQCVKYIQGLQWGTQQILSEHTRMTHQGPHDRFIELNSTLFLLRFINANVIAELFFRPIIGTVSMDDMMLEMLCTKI
hcDAF12 agonist = activates DAF-12 receptor from parasite H. contortus. activation, % at 6.8 µM. AID 652067. hit rate 1.4% among 370,000. HEK293 hcDAF-12 lit1-tk-luc reporter, luminescence; 0% DMSO, 100% Δ7-dafachronic acid;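 active means activation above the mean of all tested compounds plus 3 SD, cut at about 5.5% in these data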
hgDAF-12 ag = activates the H. glycines DAF-12 receptor ligand-binding domain. HEK293 GAL4-hgDAF12 UAS-luciferase reporter, agonist luminescence; normalized to butyrate control. activation, % at 6.8 µM. hit rate 1.8% among 370,000. AID 687014;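 active means activation above a cutoff set at the mean of all screened compounds plus 3 SD, cut at about 10% in these data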
GAA850 FXN act = frataxin GAA850 promoter activation | HEK293 lucGAA850 FXN promoter luciferase reporter, 24 h; percent of 10 µM SAHA response | activation, % at 6 µM | hit rate 0.56% among 360,000;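 active means activation above the average of all compounds screened plus 3 SD, cutoff fixed separately per campaign, cut at about 7.5% in these data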
A number is an active result.

How did N/C(=N\OC(=O)c1ccc2c(c1)OCO2)c1cccc([N+](=O)[O-])c1 do in these assays?
ssDAF12 agonist: inactive; DAX1 inh-1: inactive; DAX1 inh-2: inactive; hcDAF12 agonist: inactive; hgDAF-12 ag: inactive; GAA850 FXN act: inactive

Results for c1cnc(Sc2ccc3nnnn3n2)nc1 ?
ssDAF12 agonist: 1.3; DAX1 inh-1: inactive; DAX1 inh-2: inactive; hcDAF12 agonist: inactive; hgDAF-12 ag: inactive; GAA850 FXN act: inactive

Results for O=C(NCc1ccccc1)[C@@H]1CCCN1C(=O)[C@@H](NS(=O)(=O)c1ccc(F)cc1F)c1ccccc1 ?
ssDAF12 agonist: inactive; DAX1 inh-1: inactive; hcDAF12 agonist: inactive; hgDAF-12 ag: inactive

How did O=C(/C=C/c1ccco1)Nc1ccccn1 do in these assays?
ssDAF12 agonist: inactive; DAX1 inh-1: inactive; DAX1 inh-2: inactive; hcDAF12 agonist: inactive; hgDAF-12 ag: 13.1; GAA850 FXN act: inactive

How did O=c1c(-c2cccc([N+](=O)[O-])c2)[n+]([O-])c2ccccc2n1O do in these assays?
ssDAF12 agonist: inactive; DAX1 inh-1: inactive; DAX1 inh-2: 6.5; hcDAF12 agonist: inactive; hgDAF-12 ag: inactive; GAA850 FXN act: inactive

What do the screens show for `O=C(NCC(=O)N1CCCCCC1)c1ccc(Br)cc1`?
ssDAF12 agonist: inactive; DAX1 inh-1: inactive; DAX1 inh-2: 4.4; hcDAF12 agonist: inactive; hgDAF-12 ag: inactive; GAA850 FXN act: inactive

Results for Cc1ccc(CNC(=O)C(OC(=O)c2cccs2)C(C)C)cc1 (stereo not drawn) ?
ssDAF12 agonist: inactive; DAX1 inh-1: inactive; DAX1 inh-2: 4.6; hcDAF12 agonist: inactive; hgDAF-12 ag: inactive; GAA850 FXN act: inactive

What do the screens show for `CCCc1c(-c2cccc(Br)c2)ncn1CCc1ccccc1OC`?
ssDAF12 agonist: inactive; DAX1 inh-1: inactive; hcDAF12 agonist: inactive; hgDAF-12 ag: inactive

How did Cc1ccc(C)c(NC(=S)c2nc3ccccc3s2)c1 do in these assays?
ssDAF12 agonist: 1.0; DAX1 inh-1: inactive; DAX1 inh-2: inactive; hcDAF12 agonist: 5.8; hgDAF-12 ag: inactive; GAA850 FXN act: inactive

Results for CC(NC(=O)C(=O)N/N=C\c1cccc([N+](=O)[O-])c1)c1ccccc1 (stereo not drawn) ?
ssDAF12 agonist: inactive; DAX1 inh-1: inactive; DAX1 inh-2: 5.0; hcDAF12 agonist: inactive; hgDAF-12 ag: inactive; GAA850 FXN act: inactive

Results for COc1cccc(NC=C2C(=O)OC(C)(C)OC2=O)c1 ?
ssDAF12 agonist: inactive; DAX1 inh-1: inactive; DAX1 inh-2: inactive; hcDAF12 agonist: inactive; hgDAF-12 ag: inactive; GAA850 FXN act: inactive

Results for Cc1ccc(S(C)(=O)=NC(=O)NC(=O)c2c(F)cccc2Cl)cc1 (stereo not drawn) ?
ssDAF12 agonist: inactive; DAX1 inh-1: inactive; DAX1 inh-2: inactive; hcDAF12 agonist: inactive; hgDAF-12 ag: inactive; GAA850 FXN act: inactive

What do the screens show for `O=C(Nc1nc(-c2ccccn2)cs1)C1CCCC1`?
ssDAF12 agonist: inactive; DAX1 inh-1: inactive; DAX1 inh-2: inactive; hcDAF12 agonist: inactive; hgDAF-12 ag: inactive; GAA850 FXN act: inactive

How did COc1ccc(-c2c(C)nc3c(-c4ccc(F)cc4)cnn3c2N)cc1 do in these assays?
ssDAF12 agonist: inactive; DAX1 inh-1: inactive; DAX1 inh-2: 5.2; hcDAF12 agonist: inactive; hgDAF-12 ag: inactive; GAA850 FXN act: inactive

How did CC(C)(C)C1=Nn2c(nnc2-c2ccc(C(C)(C)C)cc2)SC1 do in these assays?
ssDAF12 agonist: inactive; DAX1 inh-1: inactive; hcDAF12 agonist: inactive; hgDAF-12 ag: inactive

How did CC1(C(=O)NS(=O)(=O)C2CC2)CCN(C(=O)COCc2ccccc2)C1 (stereo not drawn) do in these assays?
ssDAF12 agonist: inactive; DAX1 inh-1: inactive; hcDAF12 agonist: inactive; hgDAF-12 ag: inactive; GAA850 FXN act: inactive

What do the screens show for `Cc1cc(C)cc(NC(=O)[C@H](Cc2c[nH]c3ccccc23)NC(=O)[C@@H]2Cc3ccccc3CN2)c1`?
ssDAF12 agonist: inactive; DAX1 inh-1: inactive; DAX1 inh-2: inactive; hcDAF12 agonist: 6.2; hgDAF-12 ag: inactive; GAA850 FXN act: inactive

What do the screens show for `CC(C)(C)c1nnc(NC(=O)c2ccc3c(c2)OCO3)s1`?
ssDAF12 agonist: inactive; DAX1 inh-1: inactive; DAX1 inh-2: inactive; hcDAF12 agonist: inactive; hgDAF-12 ag: inactive; GAA850 FXN act: inactive

Results for COCCNc1nc(Oc2ccc(CC(=O)OC)cc2)c2sc(-c3ccccc3)cc2n1 ?
ssDAF12 agonist: inactive; DAX1 inh-1: 3.8; hcDAF12 agonist: inactive; hgDAF-12 ag: inactive; GAA850 FXN act: inactive

Results for Nc1nc(-c2cccc(F)c2)cs1 ?
ssDAF12 agonist: 0.9; DAX1 inh-1: inactive; DAX1 inh-2: 5.2; hcDAF12 agonist: inactive; hgDAF-12 ag: inactive; GAA850 FXN act: inactive

What do the screens show for `CC1(C)C2CCC1(C(=O)O)c1nc3ccccc3nc12` (stereo not drawn)?
ssDAF12 agonist: inactive; DAX1 inh-1: inactive; DAX1 inh-2: 4.8; hcDAF12 agonist: inactive; hgDAF-12 ag: inactive; GAA850 FXN act: inactive

How did Cc1cc(C)cc(OCC(=O)NNC(=O)c2ccccn2)c1 do in these assays?
ssDAF12 agonist: inactive; DAX1 inh-1: inactive; DAX1 inh-2: inactive; hcDAF12 agonist: inactive; hgDAF-12 ag: inactive; GAA850 FXN act: inactive

What do the screens show for `COc1cccc2oc3ccc(C#Cc4ccccn4)cc3c(=O)c12`?
ssDAF12 agonist: inactive; DAX1 inh-1: inactive; DAX1 inh-2: inactive; hcDAF12 agonist: inactive; hgDAF-12 ag: 11.0; GAA850 FXN act: inactive

Results for Cc1nc(Cl)sc1C(=O)Nc1ccc(C(C)(C)C)cc1 ?
ssDAF12 agonist: inactive; DAX1 inh-1: inactive; DAX1 inh-2: 5.2; hcDAF12 agonist: inactive; hgDAF-12 ag: inactive; GAA850 FXN act: inactive

What do the screens show for `CC(CCN1CCC(C(O)(c2ccccc2)c2ccccc2)CC1)Oc1cccc(C(F)(F)F)c1` (stereo not drawn)?
ssDAF12 agonist: inactive; DAX1 inh-1: inactive; hcDAF12 agonist: 6.4; hgDAF-12 ag: inactive

How did C=C(C)C#CCNCc1ccccc1 do in these assays?
ssDAF12 agonist: inactive; DAX1 inh-1: inactive; hcDAF12 agonist: inactive; hgDAF-12 ag: inactive

Results for Cc1cc(N2CCCCCC2)nc(-c2ccccc2O)n1 ?
ssDAF12 agonist: inactive; DAX1 inh-1: inactive; DAX1 inh-2: inactive; hcDAF12 agonist: inactive; hgDAF-12 ag: inactive; GAA850 FXN act: inactive

What do the screens show for `CCOC(=O)[C@@]12CCCC=C1N(CCc1ccc(Cl)cc1)C(=O)[C@H]2CC(=O)NCC1CCCCC1`?
ssDAF12 agonist: inactive; DAX1 inh-1: inactive; hcDAF12 agonist: inactive; hgDAF-12 ag: inactive

How did N#Cc1ccc(OCCCN2CCC(C(O)(c3ccccc3)c3ccccc3)CC2)cc1 do in these assays?
ssDAF12 agonist: inactive; DAX1 inh-1: inactive; hcDAF12 agonist: inactive; hgDAF-12 ag: inactive

What do the screens show for `O=C(COC(=O)CCCC1=NS(=O)(=O)c2ccccc2N1)Nc1ccc(Br)cc1`?
ssDAF12 agonist: inactive; DAX1 inh-1: 4.1; DAX1 inh-2: inactive; hcDAF12 agonist: inactive; hgDAF-12 ag: inactive; GAA850 FXN act: inactive

What do the screens show for `O=C(COc1ccc(Cl)cc1Cl)N/N=C/c1cccnc1`?
ssDAF12 agonist: inactive; DAX1 inh-1: inactive; DAX1 inh-2: inactive; hcDAF12 agonist: inactive; hgDAF-12 ag: inactive; GAA850 FXN act: inactive
